The supplement of paper PMC7380943

Columns and labels:
[1] = tested on: CLZ3 (HCA2 human fibroblast dual HR-NHEJ reporter); test: NHEJ repair efficiency (GFP+ cells) relative to control (log10 fold); higher = more non-homologous end joining; conditions: 5 µM; doxycycline 0.5 ug/mL
[2] = tested on: CLZ3 (HCA2 human fibroblast dual HR-NHEJ reporter); test: HR repair efficiency (tdTomato+ cells) relative to control (log10 fold); higher = more homologous recombination; conditions: 5 µM; doxycycline 0.5 ug/mL
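For HR repair efficiency (tdTomato+ cells) relative to control in this document: compound given one day before doxycycline, which switches on I-SceI endonuclease expression to create double-strand breaks within the integrated reporter.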
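For NHEJ repair efficiency (GFP+ cells) relative to control in this document: compound given one day ahead of doxycycline, which switches on I-SceI endonuclease to cut the chromosomally integrated reporter and create DSBs.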

SMILES	NHEJ repair efficiency (log10) [1]	HR repair efficiency (log10) [2]
CC(CCC(OC1OC(CO)C(O)C(O)C1OC1OC(CO)C(O)C(O)C1O)C(C)(C)O)C1CCC2(C)C3CC=C4C(CCC(OC5OC(COC6OC(CO)C(O)C(O)C6O)C(O)C(O)C5O)C4(C)C)C3(C)C(O)CC12C (centres undefined) [Mogroside IV]	0.0766	0.171
C=CCc1ccc(O)c(OC)c1 [Eugenol]	0.027	-0.0172
COc1cc2oc(=O)ccc2c(OC)c1O [Fraxinol]	0.0138	0.0872
O=C1/C(=C2\Nc3ccccc3C2=O)Nc2ccccc21 [Indigo]	-0.108	-0.0903
OCC1=C[C@@H](O)[C@@H]2C=CO[C@@H](O[C@@H]3O[C@H](CO)[C@@H](O)[C@H](O)[C@H]3O)[C@H]12 [Aucubin]	0.0297	0.121
C=C1CCC[C@]2(C)C[C@]3(O)OC(=O)C(C)=C3C[C@@H]12 [Atractylenolide Ⅲ]	0.0709	0.0176
CC(C)=CCc1c(O)ccc(C(=O)/C=C/c2ccc(O)cc2)c1O [Isobavachalcone]	0.0115	0.0547
O=c1c(-c2ccc(O)cc2)coc2c([C@@H]3O[C@H](CO)[C@@H](O)[C@H](O)[C@H]3O)c(O)ccc12 [Puerarin]	0.0163	0.038
CC(C)(O)[C@H](O)COc1c2ccoc2cc2oc(=O)ccc12 [Oxypeucedanin Hydrate]	-0.0248	0.00711
CCCCC/C=C\C/C=C\CCCCCCCC(=O)O [Linoleic Acid]	0.0448	-0.0026
COc1ccc(-c2coc3cc(O)cc(O)c3c2=O)cc1 [Biochanin A]	-0.0507	0.0228
C[C@@H]1O[C@@H](O[C@H]2[C@H](OC(=O)[C@]34CCC(C)(C)C[C@H]3C3=CC[C@@H]5[C@@]6(C)C[C@H](O)[C@H](O[C@@H]7O[C@H](CO)[C@@H](O)[C@H](O)[C@H]7O)C(CO)(CO)[C@@H]6CC[C@@]5(C)[C@]3(C)C[C@H]4O)OC[C@H](O)[C@@H]2O)[C@H](O)[C@H](O)[C@H]1O[C@@H]1OC[C@@H](O)[C@H](O[C@@H]2OC[C@](O)(CO)[C@H]2O)[C@H]1O [Platycodin D]	-0.142	-0.287
C[C@@H]1O[C@@H](O[C@H]2C(=O)c3c(O)cc(O)cc3O[C@@H]2c2ccc(O)c(O)c2)[C@H](O)[C@H](O)[C@H]1O [Astilbin]	0.0148	0.109
C=C(C)[C@@H]1CC[C@]2(C)[C@H](CC=C3[C@@H]4[C@@H](C)[C@H](C)CC[C@]4(C)CC[C@]32C)[C@@]1(C)CCC(=O)O [Roburic acid]	0.15	0.128
COc1cc2c(cc1O)C[C@H]1c3cc(O)c(OC)cc3CC[N@@+]1(C)C2 [Phellodendrine]	0.199	-0.099
COC(=O)C1=CO[C@@H](O[C@@H]2O[C@H](CO)[C@@H](O)[C@H](O)[C@H]2O)[C@@H]2[C@@]3(C)O[C@H]3[C@@H](O)[C@]12O [Sesamoside]	-0.0395	-0.1
C=C1CC[C@@H]2[C@](C)(CO)[C@H](O)CC[C@@]2(C)[C@@H]1C/C=C1/C(=O)OC[C@H]1O [Andrographolide]	0.0511	0.266
COc1cc2ccc(=O)oc2c(O[C@@H]2O[C@H](CO)[C@@H](O)[C@H](O)[C@H]2O)c1O [Fraxin;Fraxoside; Paviin]	0.0655	0.0876
Cc1cc(O)c2c(c1)C(=O)c1cccc(O)c1C2=O [Chrysophanol]	0.0473	0.134
CC1CCC(C(C)C)C(O)C1 (racemic) [dl-Menthol]	0.0823	0.0753
CC(C)=C1C/C=C(\C)CC/C=C(\C)CC1=O [Germacrone]	0.0003	-0.103
O=c1ccc2ccccc2o1 [Coumarin]	-0.104	0.0819
COc1ccc(-c2oc3cc(OC)c(OC)c(O)c3c(=O)c2OC)cc1O [Vitexicarpin]	-0.0426	-0.203
COc1ccc(-c2cc(=O)c3c(OC)c(OC)c(OC)c(OC)c3o2)cc1 [Tangeretin]	-0.13	-0.0674
O=C(O)c1ccccc1O [Salicylic acid]	0.019	0.0351
COc1ccc(-c2cc(=O)c3c(O)cc(O)cc3o2)cc1 [Acacetin]	-0.203	0.0794
CC(C)(O)[C@@H]1CC[C@](C)([C@H]2[C@@H](O)C[C@@]3(C)[C@@H]4C[C@H](O)[C@H]5C(C)(C)[C@@H](O)CC[C@@]56C[C@@]46CC[C@]23C)O1 [Cycloastragenol]	-0.045	0.136
